# A selection: hits, their analogues and other compounds. The true share with any hit is near 18%.
# DT40 TDP1 CPT = qHTS for Inhibitors of human tyrosyl-DNA phosphodiesterase 1 (TDP1): qHTS in cells in presence of CPT. Potency, µM (titrated, usually from 46.2 µM), for inactives: at the highest dose activity change, negative = growth inhibition, most hits filed as inhibitors. chicken DT40 Tdp1-/-;hTDP1 cells + 20 nM CPT, ATP luminescence, 48 h. AID 686979, 2013. 420,000 tested, 12% active; also: potency is read from the fitted curve at half-maximal effect; nearly all actives have a fitted effect of over 55% in size
#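 Chicken DT40 Tdp1-/- cells complemented with human TDP1, 400 cells/well, exposed to compounds plus 20 nM camptothecin for at least 48 h at 37 C; viability read as ATP content by CellTiter-Glo luminescence.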
# CtBP-E1A inh = qHTS Assay for Inhibitors of the CtBP/E1A Interaction; CtBP / adenovirus E1A interaction (AlphaScreen); AlphaScreen GST-E1A/His-CtBP binding, 1536-well; hits give low values; activity change, % (concentration not given with the values); 340,000 tested, 0.49% active; AID 651724, 2012; in the data active = activity change below about -65%; inconclusive = mostly about -30% to -63%
#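 Homogeneous bead-based format: GST-tagged E1A captured on glutathione donor beads, His-tagged CtBP on nickel acceptor beads; compounds precede bead addition by 2 h at 37 °C.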
# TDP1 cell noCPT = qHTS for Inhibitors of human tyrosyl-DNA phosphodiesterase 1 (TDP1): qHTS in cells in absence of CPT. DT40 Tdp1-/- hTDP1 cells, no CPT, ATP luminescence, 48 h. Potency, µM (highest dose often 46.2 µM), without a hit: top-dose activity change, negative = growth inhibition, actives largely listed as inhibitors. 420,000 tested, 15% active; also: potency is read from the fitted curve at half-maximal effect; nearly all actives have a fitted effect of over 55% in size
#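 Chicken DT40 Tdp1-/- cells stably complemented with human TDP1 were seeded at 400 cells/well with DMSO in place of 20 nM camptothecin. After compound pinning, cells grew at least 48 hr at 37 °C; viability read by CellTiter-Glo luminescence.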
# IL1B secr inh = qHTS for Inhibitors of Inflammasome Signaling: IL-1-beta AlphaLISA Primary Screen | THP-1 LPS/ATP IL-1B secretion, AlphaLISA, 16 h; hits give low values | 360,000 tested, 4.7% active | activity change, % at 57.5 µM; in the data active = activity change below about -50%; inconclusive = mostly about -30% to -49%
#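 THP-1 cells pretreated 1 hr with compounds (up to 57.5 uM final), then stimulated with LPS (250 ng/mL final) plus ATP (1.25 mM final); secreted IL-1B measured by AlphaLISA after 16 hr, decreased signal indicating inhibition.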
# TDP1 block = qHTS Assay for Inhibitors of Tyrosyl-DNA Phosphodiesterase (TDP1). Tyrosyl-DNA phosphodiesterase 1 (Homo sapiens), Q9NUW8. recombinant TDP1, AlphaScreen DNA substrate cleavage. Potency, µM (highest dose often 130 µM), for inactives: top-dose activity change, negative = inhibition, hits mostly inhibitors. 350,000 tested, 0.28% active; also: potency is read from the fitted curve at half-maximal effect; nearly all actives have a fitted effect of over 40% in size
# Target sequence (Q9NUW8 whole entry, looked up): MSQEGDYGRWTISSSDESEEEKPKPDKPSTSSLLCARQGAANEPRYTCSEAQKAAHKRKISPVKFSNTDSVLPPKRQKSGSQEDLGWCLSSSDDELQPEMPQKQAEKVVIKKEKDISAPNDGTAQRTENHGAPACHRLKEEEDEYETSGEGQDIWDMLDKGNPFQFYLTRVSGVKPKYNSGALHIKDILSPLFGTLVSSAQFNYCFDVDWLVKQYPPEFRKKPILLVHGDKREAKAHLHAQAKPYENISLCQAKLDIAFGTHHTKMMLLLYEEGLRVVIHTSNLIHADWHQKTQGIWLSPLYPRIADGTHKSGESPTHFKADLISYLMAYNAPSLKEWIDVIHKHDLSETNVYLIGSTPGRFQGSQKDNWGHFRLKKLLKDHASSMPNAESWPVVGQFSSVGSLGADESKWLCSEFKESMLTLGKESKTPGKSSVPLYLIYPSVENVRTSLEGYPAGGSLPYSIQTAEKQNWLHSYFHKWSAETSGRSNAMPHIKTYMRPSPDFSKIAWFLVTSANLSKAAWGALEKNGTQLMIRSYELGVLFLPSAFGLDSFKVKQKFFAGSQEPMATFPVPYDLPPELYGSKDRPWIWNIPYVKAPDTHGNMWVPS
#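 Steps: enzyme plus compound, 15 min RT; add biotin/phosphotyrosine-FITC oligonucleotide (15 nM final), react 5 min; add donor/acceptor beads (10 ug/ml final), 10 min; read AlphaScreen. Tdp1 at 1 nM final.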
# Six1-Eya2 inh = qHTS Assay for Inhibitors of the Six1/Eya2 Interaction; Homeobox protein SIX1 (Homo sapiens) + Protein phosphatase EYA2 (Homo sapiens), …; AlphaScreen GST-Six1/His-Eya2 binding, biochemical; hits give low values; activity change, % (concentration not given with the values); 360,000 tested, 0.56% active; AID 651725, 2012; in the data active = activity change below about -65%; inconclusive = mostly about -30% to -63%
#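 Homogeneous AlphaScreen proximity assay pairing GST-Six1 with His-tagged Eya2 (added as 5X mix: 250 nM and 500 nM) in 50 mM Tris pH 8.0, 300 mM NaCl, 1 mM TCEP. Glutathione donor and nickel acceptor beads; 1 h, 37 °C, dark.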
# An asterisk follows results filed as active; u = inconclusive; x = not tested or not shown; ! = not active in a repeat; [ ] = another dose, or the depositor's remark. Unless noted, calls follow the shape of the dose curve; as a rule, active = well fitted curve in the direction sought with a large enough effect; inconclusive = small, poorly fitted or top-dose-only effect, or another doubt; inactive = no such curve, though single readings can be large; an effect the other way counts as inactive or inconclusive. % is scaled to controls: 0 for no effect and ±100 for the full control effect.
SMILES,DT40 TDP1 CPT,CtBP-E1A inh,TDP1 cell noCPT,IL1B secr inh,TDP1 block,Six1-Eya2 inh
Cc1ccc(-c2nc3ccc(C)cn3c2CC2CCCCC2)cc1,u,-24,16µM*,18,x,12
COc1ccc(N(CC(=O)Nc2cccc(N(C)S(C)(=O)=O)c2)S(=O)(=O)c2ccc(C)cc2)cc1,u,x,u,8,3%,-8
N#Cc1ccc(Sc2nc3ccccc3[nH]2)cc1C#N,-14%,-14,-12%,-22,4%,-17
COC(=O)C[C@H]1c2cc(F)ccc2S(=O)(=O)N1c1ccc(N(C)C)cc1,u,x,13µM*,25,x,-9
C[C@H](NC(=O)c1[nH]cnc1C(=O)Nc1ccc(CNC(=O)OC(C)(C)C)cc1)C(=O)OCc1ccccc1,u,x,18µM*,1,8%,6
CC1=NN(c2cccc(C(=O)O)c2)C(=O)/C1=C\C=C\c1ccco1,u,3,u,-96*,-3%[56.1 µM],u
CCc1cnc2c(c1SCC(=O)N1CCCCC1)c(=O)n(C)c(=O)n2C,u,x,u,x,3%,x
NC(=O)c1cccc(-c2ccnc3c2CC(C(=O)NCc2ccco2)O3)c1 (stereo not given),3.7µM*,1,2.9µM*,58,x,-6
Cc1ccc2[nH]c(=O)c(CN(Cc3nnnn3C3CCCC3)C3CCCCC3)cc2c1,-12%,8,-9%,20,3%,6
CN(C)S(=O)(=O)c1cccc(NC(=O)C(c2ccccc2)c2ccccc2)c1,u,-8,u,32,4%,2
CCOc1ccc2nc(NC(=O)c3cnc(C)cn3)sc2c1,15µM*,-10,21µM*,-10,4%,-6
COc1ccc(-c2nc3c(n2O)CCCC3=O)cc1OC,-19%,3,2%,34,6%,-1
COCc1cc(N2CCOCC2)nc(-c2ccccc2)n1,23µM*,-16,u,u,3%,1
CC(C)Oc1ccc2c(=O)c(-c3ccccc3)coc2c1,u,2,18µM*!,0,5%,5
Cc1ccc2sc(NNC(=O)c3cc(=O)c4ccccc4o3)nc2c1C,29µM*,-3,u,31,x,-14
Cc1c(CN(C)CCc2ccccc2)c(=O)n(-c2ccccc2)n1C,-4%,0,-8%,8,-5%,9
Cc1cc(Oc2ccc(=O)n(C)n2)nc(SCc2ccccc2)n1,-12%,-12,-5%,3,3%,5
CCn1cc2nc(SCC(=O)Nc3cccc(Cl)c3C)n(Cc3ccc(Cl)cc3)c(=O)c2n1,u,x,u,x,-4%,x
Cc1ccc(C(C[N+](=O)[O-])c2c(N)n(C)c(=O)n(C)c2=O)cc1 (stereo not given),3.7µM*,3,5.2µM*,u,2%,5
COc1cccc(NC(=O)CSc2nnc(-c3cc(C)[nH]n3)n2N)c1,-4%,x,3%,18,0%,-4
C=Cc1ccc(Cn2c(C(=O)O)c(CNCc3cc(Br)ccc3OC)c3ccc(C)cc32)cc1,-5%,x,u,x,3%,x
COc1ccc(N2CC(O)=C(c3nc(-c4ccc(F)cc4)cs3)C2=N)cc1OC,u,0,18µM*,-1,3%,5
CC(C)c1ccc(OCC(O)CNC(C)c2ccccc2)cc1 (stereo not given),16µM*,0,16µM*,-85*,x,0
O=C(c1cc(COc2cccc3cccnc23)on1)N1CCC[C@H]1CO,-3%,-2,0%,-64*,x,-1
Cc1cc(C)nc(N=Nc2c(O)n(Cc3ccc(Cl)cc3)c3ccccc23)n1,u,3,18µM*,6,5%,3
SMILES,DT40 TDP1 CPT,CtBP-E1A inh,TDP1 cell noCPT,IL1B secr inh,TDP1 block,Six1-Eya2 inh
COc1ccc(N(CC(=O)Nc2cccc(C)c2)S(=O)(=O)c2ccc(C)cc2)cc1OC,-7%,x,-22%,9,3%,-4
Cc1ccc(CCNC(=O)C2CC(c3ccc(C(F)(F)F)cc3)=NO2)cc1 (stereo not given),-13%,x,-25%,6,5%,6
CCOC(=O)CS(=O)(=O)c1nc(-c2ccccc2)cc(C(F)(F)F)n1,0.65µM*,9,1.6µM*,-125*,3%,3
CCc1ccc(NC(=O)CSc2nnc(Cc3cccn3C)n2-c2ccc(OC)cc2)cc1,-26%,-10,-18%,-9,11%,-19
CCOc1nc2c(c(=O)n(C)c(=O)n2C)n1Cc1ccccc1Cl,16µM*,-7,12µM*,15,3%,2
O=C1NC(c2ccccc2)=C(c2nc3ccccc3s2)C(c2ccc(F)cc2)N1 (stereo not given),u,-16,u,-75*,7%,-15
Cc1ccc(N(CC(=O)N2CCN(c3cc(C)ccc3C)CC2)S(=O)(=O)c2c(C)nn(C)c2C)cc1,21µM*,x,16µM*,x,5%,x
O=C(Nc1ccccc1)N1CCC2(CC1)CCN(C(=O)c1cccc(F)c1)CC2,-7%,x,u,x,x,x
c1ccc(COc2ncnc3c2ncn3CCCNCC(c2ccccc2)c2ccccc2)cc1,26µM*,-22,16µM*,-94*,x,-1
CCOc1ccc2[nH]c(=O)c(CN(CCc3ccccc3)C(=O)N3CCCC3)cc2c1,13µM*,-10,u,-2,4%,-1
CCCCn1c(N)nc2ccccc21,u,8,u,10,2%,7
CCNC(=O)C(CC(C)C)NC(=O)C(CO)NC(=O)C1CCC(=O)N1 (stereo not given),-2%,1,26%,37,-1%,6
COc1ccc2[nH]c(=O)c(CN(Cc3nnnn3Cc3ccco3)C3CCCCC3)cc2c1,u,-5,16µM*,-11,x,6
COc1ccc(-c2noc(-c3ccccc3C(=O)NCC3CCCO3)n2)cc1 (stereo not given),-38%,-22,u,16,-3%,0
CN(C)C(=O)CCC(=O)N1CCCC(N2CCN(c3cccc(C(F)(F)F)c3)CC2)C1 (stereo not given),4%,2,-19%,12,6%,2
COC(=O)c1ccc(Cl)cc1NC(=O)N(Cc1ccc(C)o1)C1CCN(C(C)=O)CC1,u,x,15µM*,x,6%,x
CC1CC(C)CN(S(=O)(=O)c2ccc(NC(=O)CN3CCCCCC3)cc2)C1 (stereo not given),16µM*,0,21µM*,-53*,0%[0.505 µM],-13
